# Only some compounds are listed: those with a hit (about 0.51% of all), similar ones and a draw of the others.
# AddAB inh: less growth of phage-infected E. coli with AddAB; E. coli expressing H. pylori AddAB, absorbance growth; inhibition, % at 11.9 µM; 330,000 tested, 0.29% active; in the data active = inhibition above about 12%
# E coli growth-1: E. coli growth inhibition | 330,000 tested, 0.21% active | OD600 absorbance (test concentration not listed) | Escherichia coli growth, OD600, 23 h; stronger effect = lower value;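 active = OD600 absorbance below the run mean of sample wells minus 3.6 SD, in any replicate, cut at about 0.56 in these data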
# phage Ecoli inh: E. coli growth loss with phage present; growth absorbance; inhibition, % at 11.9 µM; 360,000 tested, 0.26% active; AID 651602; in the data active = inhibition above about 11%
# Tat transport: blocks Tat-dependent protein export in E. coli | inhibition, % at 10 µM | 340,000 tested, 0.036% active | E. coli MC4100 TorA-mCherry Tat export, fluorescence | AID 488895;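 active = mean replicate inhibition at least 50% and at least half of replicates individually reaching 50%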;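 also: exported cargo escapes ClpAP degradation while cytoplasmic cargo is degraded and loses fluorescence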
# E coli growth-2: counter-screen for AddAB inhibitors: E. coli growth inhibition. E. coli V3065 growth, OD600 absorbance, 18 h. inhibition, % at 11.9 µM. 330,000 tested, 0.27% active. AID 449728;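 active = inhibition above the campaign's mean inhibition across all tested compounds plus 3 SD, cut at about 9.9% in these data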;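 also: uninfected addAB+ strain grown without phage in ampicillin broth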
# RecBCD conf: confirmation: growth loss of phage-infected RecBCD+ E. coli (RecBCD inhibitor screen). shares compounds with phage Ecoli inh. E. coli V66 + T4 2- phage, growth OD. inhibition, % at 11.9 µM. 890 tested, 45% active;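 active = mean inhibition over triplicates exceeding the hit threshold derived in the original primary screen, cut at about 11% in these data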
# Ecoli viability: bacterial viability inhibition counter-screen for RecBCD; shares compounds with phage Ecoli inh; E. coli viability, absorbance (OD) growth; inhibition, % at 11.9 µM; 890 tested, 29% active; AID 651983; in the data active = inhibition above about 20%;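 also: E. coli strain V66 grown with compound alone and no phage infection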
# AddAB counter: growth loss of phage-infected AddAB E. coli, RecBCD counter-screen | shares compounds with phage Ecoli inh | E. coli expressing H. pylori AddAB + T4 phage, OD growth; gene 2 mutant T4, recBCD-deleted host | inhibition, % at 11.9 µM | 890 tested, 45% active | AID 651984;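 active = mean inhibition above the solvent-only control wells' mean plus 3 SD, cut at about 22% in these data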;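 also: higher means less bacterial growth from phage killing when AddAB is blocked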
# Numbers stand for hits; n = inactive; x = no result shown.
SMILES,AddAB inh,E coli growth-1,phage Ecoli inh,Tat transport,E coli growth-2,RecBCD conf,Ecoli viability,AddAB counter
CCOc1ccc(OCCCC(=O)ON=C(N)c2ccccc2Cl)cc1,n,n,11,n,n,n,n,n
CCOC1OC(C(=O)N2CCOCC2)=CC(C2CCCCC2)C1CCCO (stereo unspecified),x,n,x,x,x,x,x,x
Cc1cc(Nc2ccccc2Cl)c2ccccc2n1,n,n,15,n,n,n,n,n
CC(=O)c1cn(CC(=O)Nc2ccc(C)c(C)c2)c2ccccc12,n,n,n,n,n,x,x,x
COc1ccc(N/N=C/c2c(C(=O)O)ccc3ccccc23)cc1,n,x,11,n,16,n,n,n
O=c1c2ccccc2oc2ccccc12,x,x,n,x,x,x,x,x
CC(C)CCNC(=S)Nc1ccc([N+](=O)[O-])cc1,n,n,n,n,n,x,x,x
CSc1nc(C)cc(OCC(=O)NN=Cc2ccccc2O)n1,x,n,x,x,x,x,x,x
Cc1cc(C)cc(C(O)c2ncc(-c3ccc4ccccc4c3)[nH]2)c1 (stereo unspecified),x,x,18,x,x,12,n,26
Cc1ccc(-c2cnc(NCc3cc4c(cc3[N+](=O)[O-])OCO4)n2C)cc1C,n,n,11,n,n,n,n,n
CC(=NNC(=S)Nc1cccc(C)c1)c1ccccn1,x,x,14,n,x,16,n,n
Cc1[nH]n(-c2ccccc2)c(=O)c1C=Nc1ccc(S(=O)(=O)Nc2nccs2)cc1,n,n,15,n,n,n,n,26
CN1CC2C3C(=O)N(C)C(=O)C3[C@](C)(C1=O)N2C(=O)c1ccc(Br)cc1 (stereo partly specified),x,n,x,x,x,x,x,x
OC(c1cccc(Cl)c1)c1ncc(-c2ccc3ccccc3c2)[nH]1 (stereo unspecified),x,x,15,x,x,12,n,n
CCOC(=O)c1c(C)[nH]c(C(=O)N/N=C\c2ccccc2O)c1C,n,x,17,n,n,n,n,n
COc1cccc(-c2cnc(C(O)c3cccc(OC)c3)[nH]2)c1 (stereo unspecified),x,x,11,x,x,n,n,n
Cc1ccc2nc(-c3ccccc3O)c(Nc3ccc4c(c3)OCCO4)n2c1,n,n,n,n,n,x,x,x
CC1CN(C(C)CO)C(=O)c2cc(NC(=O)CCC(F)(F)F)ccc2OC1CN(C)S(C)(=O)=O (stereo unspecified),x,n,x,x,x,x,x,x
CC(C)=CCC[C@](C)(OC1OC(COC2OCC(OC3OCC(O)C(O)C3O)C(O)C2O)C(O)C(O)C1O)C1CC[C@]2(C)C1C(O)CC1[C@@]3(C)CCC(O)C(C)(C)C3C(O)C[C@]12C (stereo partly specified),x,n,x,x,x,x,x,x
CC1CN(C(C)CO)C(=O)c2cccc(NC(=O)Cc3ccccc3)c2OC1CN(C)S(C)(=O)=O (stereo unspecified),x,n,x,x,x,x,x,x
COc1ccc(/C=N/Nc2ncnc(Cl)c2N)cc1OC,n,x,n,n,n,x,x,x
Nc1nc(N)c2c(ccc3c2ccn3Cc2cccc([N+](=O)[O-])c2)n1,x,x,100,x,x,103,103,103
Cc1ccc(-c2nc(CS(=O)CC(=O)NCc3ccccc3)c(C)o2)cc1 (stereo unspecified),n,n,29,n,n,n,n,n
CC(=O)NCCCc1nc2ccccc2n1Cc1ccccc1F,n,n,22,n,n,n,n,n
O=C(N/N=C/c1ccc([N+](=O)[O-])o1)c1ccc2c(c1)OCO2,x,x,11,n,x,12,n,103
SMILES,AddAB inh,E coli growth-1,phage Ecoli inh,Tat transport,E coli growth-2,RecBCD conf,Ecoli viability,AddAB counter
O=c1[nH]nc(-c2ccc([N+](=O)[O-])o2)c(=O)[nH]1,x,0.52,22,n,x,16,n,91
C#CCNC(=O)C=Cc1ccc(OC)cc1,x,n,x,x,x,x,x,x
FC(F)Sc1ccc(NC(=S)NCC2CCCCC2)cc1,n,n,13,n,n,n,n,n
CCN1/C(=C/c2ccc3cc(C)ccc3[n+]2CC)Sc2cc(C)c(C)cc21,x,0.25,12,n,x,n,n,27
CN(Cc1ccccc1C#N)S(=O)(=O)c1cccs1,n,n,n,n,n,x,x,x
Cc1onc(-c2ccccc2)c1C(=O)OCC(=O)Nc1ccccc1,x,n,n,n,x,x,x,x
